Measured values as given in the supplement of paper PMC6522484.
Where “and” joins values, the source holds several entries; their conditions need not be identical. Equal values may be shown once. ± gives the standard deviation of the averaged measurements.

Experiments:
DLD1 [1] = assay: cell viability (CellTiter-Glo) relative to plate median (fraction of plate median); higher = more viable cells; details: 5 µM; treatment time 24 h; reporter: 7TFP
Procedure, shortened: (§1)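 For this screen, colorectal cancer cell lines carrying stable lentiviral TCF/Wnt firefly luciferase reporters, either 7TFP or TCF4/Wnt, were seeded into 384-well plates. A day's wait of 24 h preceded addition of library compounds at a final 5 µM, which stayed on the cells for 24 h. Firefly luciferase or CellTiterGlo luminescence, read on parallel plates, was normalised to the plate median per well, and the reported value is the mean of two independent replicates.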

HCT116 = assay: as above; details: 5 µM; treatment time 24 h; reporter: TCF4/Wnt
Procedure, shortened: as §1

SW480 [2] = assay: as above; details: 5 µM; treatment time 24 h; reporter: 7TFP
Procedure, shortened: as §1

DLD1 [3] = assay: TCF/Wnt firefly luciferase reporter signal relative to plate median (fraction of plate median); higher = higher Wnt reporter signal; details: 5 µM; treatment time 24 h; reporter: 7TFP
Procedure, shortened: as §1

SW480 [4] = assay: as above; details: 5 µM; treatment time 24 h; reporter: 7TFP
Procedure, shortened: as §1

Compound | cell viability (DLD1 [1]) | cell viability (HCT116) | cell viability (SW480 [2]) | TCF/Wnt firefly luciferase reporter signal (DLD1 [3]) | TCF/Wnt firefly luciferase reporter signal (SW480 [4])
COc1cc2c(c(OC)c1OC)-c1ccc(OC)c(=O)cc1[C@@H](NC(C)=O)CC2 | 1.1 ± 0.057 | 0.636 ± 0.016 | 1.22 ± 0.099 | 0.77 ± 0.22 | 0.802 ± 0.13
CN(C)C(=O)Oc1ccc[n+](C)c1 | 1.04 ± 0.042 | 1.04 ± 0.11 | 1.02 | 1.08 ± 0.078 | 1.05 ± 0.035
C=C(C)c1cc2cc(C(C)=O)c(O)cc2o1 | 1.14 ± 0.13 | 1.06 ± 0.071 | 1.07 ± 0.057 | 1.21 ± 0.29 | 1.12 ± 0.085
CC1(C)C(=O)C=C[C@]2(C)[C@H]3CC[C@@]4(C)[C@H](c5ccoc5)OC(=O)[C@H]5O[C@]54[C@]3(C)[C@H](O)C[C@@H]12 | 1.01 ± 0.12 | 1.08 ± 0.028 | 0.989 ± 0.016 | 0.904 ± 0.028 | 0.972 ± 0.097
O=c1ccc2cc(O[C@@H]3O[C@H](CO)[C@@H](O)[C@H](O)[C@H]3O)c(O)cc2o1 | 1.04 | 0.922 and 0.995 | 0.965 and 0.998 | 1.23 and 1.08 | 1.09 and 1.19
Cc1cccc(C)c1NC1=NCCCS1 | 1.04 ± 0.073 | 1.01 ± 0.036 | 0.992 ± 0.012 | 1.07 ± 0.05 | 1.02 ± 0.083
CC1(C)C2CC(=O)[C@]3(C)C(CC[C@@]4(C)[C@H](c5ccoc5)OC(=O)[C@H]5O[C@]543)[C@@]2(C)C(=O)C[C@H]1O (stereo not given in full) | 1.015 ± 0.0071 | 0.988 ± 0.018 | 1.01 ± 0.071 | 0.918 ± 0.037 | 0.965 ± 0.079
CC[C@@]1(O)C[C@H](O[C@H]2C[C@H](N(C)C)[C@H](O)[C@H](C)O2)c2c(cc3c(c2O)C(=O)c2c(O)cccc2C3=O)[C@H]1C(=O)OC | 1.07 ± 0.17 | 0.9035 ± 0.0064 | 1.2 ± 0.12 | 1.4 ± 0.05 | 0.842 ± 0.028
N[C@H](CO)Cc1ccccc1 | 0.998 ± 0.059 | 0.982 ± 0.12 | 0.981 ± 0.0042 | 0.901 ± 0.09 | 0.761 ± 0.19
COP(=S)(OC)Oc1ccc(Sc2ccc(OP(=S)(OC)OC)cc2)cc1 | 1.025 ± 0.0071 | 1.06 ± 0.014 | 0.987 ± 0.011 | 1.06 ± 0.092 | 1.04 ± 0.014
NCC(=O)c1ccccc1 | 0.981 ± 0.11 | 0.999 ± 0.059 | 0.983 ± 0.018 | 0.851 ± 0.14 | 0.917 ± 0.2
CC(C)(C)[C@]1(O)C[C@@H]2OC(=O)C[C@@]23C(=O)O[C@@H]2OC(=O)[C@H](O)[C@]213 | 0.922 ± 0.033 | 1.03 ± 0.05 | 1.01 ± 0.077 | 1.17 ± 0.042 | 1.07 ± 0.1
CC(C)[N+](C)(CCC(C(N)=O)(c1ccccc1)c1ccccc1)C(C)C | 1.045 ± 0.0071 | 1.055 ± 0.0071 | 0.996 ± 0.0057 | 1.02 ± 0.12 | 1.03 ± 0.042
